The record followed here is PubChem BioAssay (NCATS).

Values without a mark were called inactive. Records with an inconclusive call do not appear. The source made the active and inactive calls. Unless noted, the call rests on the fitted dose curve; in most records, active means well fitted curve in either direction with a large enough effect (not every such curve was filed as active); inconclusive means small, poorly fitted or top-dose-only effect, or another doubt; inactive means flat fitted curve, though single readings scatter. A value given as a limit tells only on which side of the number the result lay.

In assay [1] the target is Lysosomal acid glucosylceramidase (Homo sapiens) (UniProt P04062). Description: Glucocerebrosidase-p2 (AID 348; in the data active means potency below about 10 µM; further: potency means the concentration at half of the fitted maximal effect). The settings on record: purified GBA, blue fluorogenic substrate, 40 min. In outline:
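Normal human glucocerebrosidase (0.2 nM) with blue fluorogenic substrate (80 uM final) in citrate/phosphate pH 5.9 with 10mM sodium taurocholate, 0.01% tween-20; 40 min RT, NaOH/glycine stop; fluorescence Ex 365/Em 440; AC50 from a titration from 0.6 nM upwards.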

Assay [2] in a line: AP1 Signaling Pathway (AID 357).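 Further: ME-180 reporter cells stimulated with EGF at its EC50 level; on the % scale 0 is the no-effect control and ±100 the full control effect.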 The settings on record: ME-180 AP-1-bla reporter, EGF-induced, beta-lactamase ratio, 5 h; at 7.69 µM (top of the series) unless noted. In outline: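 AP-1-bla ME-180 cells, Opti-MEM + 0.5% dialyzed FBS, plated overnight 37 °C. Cpd titration + EC50 EGF, 5 h 37 °C. CCF4 2.5 h RT; ex 405, em 460/530 ratio → %activity, AC50.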
The target in assay [3] is Cytochrome P450 1A2 (Homo sapiens) (UniProt P05177). Description: p450-cyp1a2 (AID 410; calls by dose curve; further: potency means the concentration at half of the fitted maximal effect). The note with it: recombinant CYP1A2, luciferin-ME demethylation, luminescence; series mostly up to 11.4 µM. In outline:
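Read-out is luminescence from luciferin produced by CYP1A2 demethylation of Luciferin-ME (100uM, at Km). Detection reagent stopped the 60 min NADPH-dependent reaction; signals were normalized to 57 uM furafylline.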

Assay [4] in a line: NFAT Signaling Pathway (AID 444).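 Further: carbachol stimulus at about its EC50 of 1 µM final; on the % scale 0 is the no-effect control and ±100 the full control effect.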 The note with it: Jurkat NFAT-bla M1, carbachol, beta-lactamase ratio, 5 h; at 7.69 µM (top of the series) unless noted. In outline: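 Jurkat cells carrying an NFAT-driven β-lactamase reporter and co-transfected muscarinic M1 receptor were treated with compound plus carbachol (1 uM final, an EC50 level) for 5 h at 37 °C. CCF4 loading followed for 1 h at RT; 460/530 nm ratio gave %activity.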

Assay [5] is described as follows: Stat Signaling Pathway (AID 446).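 Further: ME-180 cervical cancer cells given 40 pM IL-6 alongside compound; SIE-controlled beta-lactamase reporter measured as 460/530 nm FRET emission ratio; on the % scale 0 is the no-effect control and ±100 the full control effect.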 The note with it: ME-180 SIE beta-lactamase reporter, IL-6 stimulated, 5 h; at 7.69 µM (top of the series) unless noted. In outline: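 Normalization used AC90 stimulation (300 pM IL-6) and AC90 inhibition (125 nM pan-JAK inhibitor at 40 pM IL-6). The underlying signal is SIE-driven beta-lactamase in ME-180 cells after 5 h IL-6 exposure with compound.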

Assay [6] concerns the target Glucocorticoid receptor (Homo sapiens) (UniProt P04150). Description: GR-GFP Redistribution (AID 450;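 active means compounds whose dose series gives a full or clear partial fitted curve of increased nuclear translocation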; further: potency means the concentration at half of the fitted maximal effect). The settings on record: U2OS GR-GFP nuclear translocation, laser cytometry, 2 h.
The target is the same in assay [7]. Description: GR-EFC Redistribution (AID 451; calls by dose curve; further: potency means the concentration at half of the fitted maximal effect). The settings on record: CHO-K1 GR-EFC translocation, beta-gal luminescence, 2 h. In outline:
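CHO-K1 cells stably expressing nuclear-localized β-gal enzyme acceptor and GR fused C-terminally to the enzyme donor fragment; ligand-driven nuclear translocation restores β-gal by complementation. Compounds titrated up to 46 uM final, 2 h at 37 °C; luminescence read.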

The target of assay [8] is Mitogen-activated protein kinase 10 (Mus musculus) (UniProt Q61831). Description: JNK3 AlphaScreen Assay (AID 530).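 Further: kinase came from lysate of stimulated human HepG2 cells; on the % scale 0 is the no-effect control and ±100 the full control effect.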 The settings on record: JNK3 lysate, c-Jun phosphorylation; series mostly up to 11.4 µM. In outline: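 Biotinylated GST-cJun(1-79) served as substrate for JNK3 in HepG2 lysates stimulated with IL-1beta and TNF-alpha. ATP was 10 uM final, pH 7.6. Ser73 phosphorylation was quantified by AlphaScreen (680 nm excitation).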
In general terms: Bead proximity is the source of the signal in Alpha formats.

For assay [9], the target named is 3',5'-cyclic-AMP phosphodiesterase 4B (Homo sapiens) (UniProt Q07343). Description: qHTS Assay for Inhibitors of PDE-IV (AID 607; active means well fitted activation curve with a large enough effect in the main read-out, with a control signal flat, not every such curve was filed as active; further: % of control where 0% means no effect). The settings on record: HEK293 ACTOne CNG channel cells, membrane potential fluorescence; series mostly up to 22.9 µM. In outline: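 HEK293 ACTOne cells with CNG channel (1000/well), endogenous PDE4; membrane potential dye, compounds up to 22.9 uM final. Fluorescence Ex 535/Em 590; RO 20-1724 (100 uM final) as reference.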
Chain of 3',5'-cyclic-AMP phosphodiesterase 4B (Homo sapiens) (Q07343 whole entry, looked up): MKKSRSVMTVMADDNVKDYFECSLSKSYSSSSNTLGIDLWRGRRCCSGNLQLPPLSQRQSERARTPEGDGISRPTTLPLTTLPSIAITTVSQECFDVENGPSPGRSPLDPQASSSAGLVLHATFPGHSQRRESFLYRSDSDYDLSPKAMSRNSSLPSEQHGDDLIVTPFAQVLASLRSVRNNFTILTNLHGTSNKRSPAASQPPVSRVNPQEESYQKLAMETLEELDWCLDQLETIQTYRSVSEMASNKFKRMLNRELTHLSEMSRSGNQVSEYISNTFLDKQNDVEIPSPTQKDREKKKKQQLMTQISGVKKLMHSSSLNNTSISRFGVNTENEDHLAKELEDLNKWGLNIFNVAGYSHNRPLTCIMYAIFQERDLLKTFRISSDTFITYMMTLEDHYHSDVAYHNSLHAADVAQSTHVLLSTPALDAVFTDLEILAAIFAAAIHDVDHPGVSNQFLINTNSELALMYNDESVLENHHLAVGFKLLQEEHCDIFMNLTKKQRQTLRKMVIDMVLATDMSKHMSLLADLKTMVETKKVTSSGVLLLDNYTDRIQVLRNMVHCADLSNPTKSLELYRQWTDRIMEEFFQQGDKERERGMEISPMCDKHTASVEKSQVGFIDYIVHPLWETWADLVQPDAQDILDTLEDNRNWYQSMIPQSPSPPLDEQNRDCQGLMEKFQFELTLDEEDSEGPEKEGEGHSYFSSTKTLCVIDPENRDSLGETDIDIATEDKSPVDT
(In general: Quantitative high-throughput screening tests each substance at several concentrations.)

A short description of assay [10]: qHTS Assay for Identification of Small Molecule Agonists for Hypoxia Response Element Signaling Pathway (AID 914; active means well fitted activation curve with a large enough effect in the signal ratio, with a control signal flat, not every such curve was filed as active; the % refers to the signal ratio; further: % of control where 0% means no effect). The note with it: ME-180 (cervical carcinoma) HRE-bla reporter, beta-lactamase ratio, CoCl2, 17 h; activation: stronger effect = higher value. In outline:
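Cells were plated overnight, pin-dosed with compound in a titration series, co-stimulated with EC50 CoCl2 and incubated 17 hours at 37 degrees Celsius. CCF4 substrate was then loaded, and AC50 values came from the 460nm/530nm ratio.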

Assay [11] has as its target Cytochrome P450 2C19 (Homo sapiens) (UniProt P33261). Description: qHTS Assay for Inhibitors and Substrates of Cytochrome P450 2C19 (AID 899; active means well fitted inhibition curve with a large enough effect; further: on the % scale 0 is the no-effect control and ±100 the full control effect; nearly all actives have a fitted effect of over 60% in size). The settings on record: recombinant CYP2C19, luciferin-H EGE luminescence; series mostly up to 11.4 µM. In outline: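 NADPH-dependent conversion of Luciferin-H EGE (10uM, at KM) by 5nM enzyme in 50mM KPO4, 60 min at 37C following 10 min compound preincubation. Stopped with luciferin detection buffer; luminescence read after 20 min.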

Chain of Glucocorticoid receptor (Homo sapiens) (P04150 whole entry, looked up): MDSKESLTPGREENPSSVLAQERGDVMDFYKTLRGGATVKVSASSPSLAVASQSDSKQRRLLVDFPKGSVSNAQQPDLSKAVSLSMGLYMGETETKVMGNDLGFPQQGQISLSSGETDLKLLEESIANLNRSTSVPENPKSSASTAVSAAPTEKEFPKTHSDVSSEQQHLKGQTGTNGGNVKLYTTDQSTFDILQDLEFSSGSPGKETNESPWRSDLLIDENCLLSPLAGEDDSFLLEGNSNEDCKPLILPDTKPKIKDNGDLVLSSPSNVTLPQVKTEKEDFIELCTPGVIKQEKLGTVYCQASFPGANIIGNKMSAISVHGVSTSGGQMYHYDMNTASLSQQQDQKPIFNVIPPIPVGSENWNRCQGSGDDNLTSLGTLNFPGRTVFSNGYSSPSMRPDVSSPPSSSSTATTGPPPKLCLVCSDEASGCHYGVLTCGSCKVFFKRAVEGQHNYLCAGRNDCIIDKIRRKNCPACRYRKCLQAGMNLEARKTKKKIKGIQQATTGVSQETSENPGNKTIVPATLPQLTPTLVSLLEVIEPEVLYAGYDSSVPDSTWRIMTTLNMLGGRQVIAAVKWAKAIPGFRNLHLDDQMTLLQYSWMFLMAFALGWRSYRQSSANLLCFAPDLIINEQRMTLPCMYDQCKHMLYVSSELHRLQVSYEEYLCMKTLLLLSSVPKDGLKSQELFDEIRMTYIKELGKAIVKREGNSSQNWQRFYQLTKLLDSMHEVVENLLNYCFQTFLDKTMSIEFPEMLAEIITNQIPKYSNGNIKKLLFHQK
Chain of Cytochrome P450 1A2 (Homo sapiens) (P05177 whole entry, looked up): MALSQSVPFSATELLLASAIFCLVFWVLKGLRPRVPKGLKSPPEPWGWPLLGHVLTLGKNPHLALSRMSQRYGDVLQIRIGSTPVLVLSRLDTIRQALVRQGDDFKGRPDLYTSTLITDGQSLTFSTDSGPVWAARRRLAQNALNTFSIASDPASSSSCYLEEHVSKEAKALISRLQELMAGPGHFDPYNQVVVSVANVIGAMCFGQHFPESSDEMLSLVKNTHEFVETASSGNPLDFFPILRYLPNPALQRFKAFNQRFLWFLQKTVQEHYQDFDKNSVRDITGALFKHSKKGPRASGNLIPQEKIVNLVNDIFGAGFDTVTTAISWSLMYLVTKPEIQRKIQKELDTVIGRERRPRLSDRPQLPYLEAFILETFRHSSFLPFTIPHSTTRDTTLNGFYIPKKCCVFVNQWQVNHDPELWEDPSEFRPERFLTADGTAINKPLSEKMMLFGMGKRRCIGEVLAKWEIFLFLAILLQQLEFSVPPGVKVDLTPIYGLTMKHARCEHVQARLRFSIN
Chain of Lysosomal acid glucosylceramidase (Homo sapiens) (P04062 whole entry, looked up): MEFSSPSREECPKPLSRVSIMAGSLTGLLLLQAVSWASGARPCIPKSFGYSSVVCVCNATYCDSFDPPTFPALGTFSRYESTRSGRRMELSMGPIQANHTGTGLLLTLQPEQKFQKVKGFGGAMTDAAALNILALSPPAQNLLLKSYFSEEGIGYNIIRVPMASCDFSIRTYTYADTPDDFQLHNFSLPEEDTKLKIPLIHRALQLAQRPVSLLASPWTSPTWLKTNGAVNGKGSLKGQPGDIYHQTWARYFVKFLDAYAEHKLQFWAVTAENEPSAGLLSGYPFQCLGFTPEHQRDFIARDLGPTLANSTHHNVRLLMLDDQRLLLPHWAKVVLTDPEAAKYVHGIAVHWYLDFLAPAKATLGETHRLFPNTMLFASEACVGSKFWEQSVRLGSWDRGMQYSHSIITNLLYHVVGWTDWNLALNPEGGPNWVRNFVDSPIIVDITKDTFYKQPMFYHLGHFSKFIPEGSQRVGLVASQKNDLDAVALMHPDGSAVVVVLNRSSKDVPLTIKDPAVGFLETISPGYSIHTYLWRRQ
Chain of Cytochrome P450 2C19 (Homo sapiens) (P33261 whole entry, looked up): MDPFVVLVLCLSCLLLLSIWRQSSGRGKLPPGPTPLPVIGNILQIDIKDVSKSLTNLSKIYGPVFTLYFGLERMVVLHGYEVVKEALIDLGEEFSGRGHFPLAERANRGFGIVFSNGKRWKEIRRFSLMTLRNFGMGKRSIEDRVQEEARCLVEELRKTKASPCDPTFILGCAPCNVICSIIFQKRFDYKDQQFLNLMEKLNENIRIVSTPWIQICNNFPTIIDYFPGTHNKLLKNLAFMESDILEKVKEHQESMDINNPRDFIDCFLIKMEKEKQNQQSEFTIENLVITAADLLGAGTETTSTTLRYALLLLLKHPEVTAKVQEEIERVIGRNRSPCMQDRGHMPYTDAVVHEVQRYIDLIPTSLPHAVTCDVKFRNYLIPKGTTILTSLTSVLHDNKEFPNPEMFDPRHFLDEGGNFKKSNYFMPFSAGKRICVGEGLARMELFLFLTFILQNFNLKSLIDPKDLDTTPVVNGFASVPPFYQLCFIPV

In the case of `N=c1nc(N)nc(N)n1-c1ccc(S(N)(=O)=O)cc1`, the Potency in assay [1] is greater than 11.4 µM; in assay [6], greater than 46 µM; in [7] it was greater than 9.22 µM. The activity change, negative = inhibition in assay [2] was 4.82%; in assay [3], -3.8% [at 2.29 µM]; in assay [4], 9.5%. Also, in assay [5], the activity, negative = inhibition was 6.13%. Besides, the Potency entry in assay [8] and in [9] was “inactive” each time. Besides, the activation in assay [10] is 8.62%.

As to `Cc1cc(C2(c3cc(C)c(O)c(C(=O)O)c3)OS(=O)(=O)c3ccccc32)cc(C(=O)O)c1O`, the Potency in [1] is greater than 11.4 µM; in assay [6], greater than 46 µM; in [7], greater than 9.22 µM. For the same compound, the activity change, negative = inhibition in assay [2] is -7.31%; in assay [4], -1.56%. The Potency result in assay [3], in [8] and in assay [9] was “inactive” each time. The activity, negative = inhibition in assay [5] is 2.58%. Also, in assay [10], the activation is -3.84%.

Turning to `O[C@@H]1[C@@H](OCc2ccccc2)OC[C@H](O)[C@@H]1O`, the Potency in [1] was greater than 11.4 µM; in [6] it was greater than 46 µM; in assay [7], greater than 9.22 µM. In addition, the activity change, negative = inhibition in assay [2] is 17.3%; in assay [4], -8.65%. In addition, the Potency result in assay [3], in assay [8], in [9] and in [11] was “inactive” throughout. Moreover, the activity, negative = inhibition in [5] was 4.2%.

As to `O=C(NCCO)c1ccc(Cl)cc1`, the Potency in assay [1] is greater than 11.4 µM; in [3], 3.98 µM (active); in assay [6], greater than 46 µM; in assay [7], greater than 9.22 µM. For the same compound, the activity change, negative = inhibition is -0.923% in assay [2] and 9.91% in assay [4]. For the same compound, in assay [5], the activity, negative = inhibition is 15.2%. Further, the Potency entry in assay [8] and in assay [9] was “inactive” each time. Moreover, the activation in assay [10] was 9.98%.

For `O=C1c2ccccc2-c2ccc(NC(=O)[C@H]3CCCC[C@@H]3C(=O)O)cc21`, the Potency in assay [1] was greater than 11.4 µM; in assay [3], 1 µM (active); in assay [6], greater than 46 µM; in [7], greater than 9.22 µM. For the same compound, the values for the activity change, negative = inhibition in [2] and in assay [4] were 9.83% and 13.7%, respectively. The activity, negative = inhibition in assay [5] is 1.55%. For the same compound, the Potency entry in assay [8] and in assay [9] was “inactive” each time. In addition, the activation in [10] was -7.45%.

Regarding `NS(=O)(=O)c1ccc(N=Nc2ccc(O)c(C(=O)O)c2)cc1`, the figures for the Potency in assay [1], in assay [6] and in assay [7] were greater than 11.4 µM, greater than 46 µM and greater than 9.22 µM, respectively. Besides, the activity change, negative = inhibition is -0.844% in assay [2] and -4.82% in [4]. Further, the Potency result in assay [3], in [8] and in assay [9] was “inactive” throughout. Further, in [5], the activity, negative = inhibition was -2.97%. For the same compound, the activation in [10] was 12.3%.

For `O[C@@H](COc1cccc2ccccc12)CN1CCOCC1`, the Potency is greater than 11.4 µM in [1], 3.98 µM (active) in assay [3], greater than 46 µM in assay [6] and greater than 9.22 µM in [7]. In addition, the values for the activity change, negative = inhibition in assay [2] and in assay [4] were 3.83% and 4.33%, respectively. In addition, the activity, negative = inhibition in [5] is 3.7%. Also, the Potency result in assay [8] and in assay [9] was “inactive” each time. Also, in assay [10], the activation is 3.28%.

For the compound `O=C(O)[C@H]([C@H]1NCCS1)N1Cc2ccccc2C1`, the Potency in [1] was greater than 11.4 µM; in assay [6], greater than 46 µM; in assay [7], greater than 9.22 µM. In addition, the activity change, negative = inhibition in assay [2] is 11%; in [3], -13.4% [at 2.29 µM]; in assay [4] it was 5.16%. Moreover, in assay [5], the activity, negative = inhibition is 2.46%. The Potency result in assay [8] and in [9] was “inactive” each time. Besides, in assay [10], the activation was 13.9%.

In the case of `Cc1ccc(S(=O)(=O)Oc2cc(S(=O)(=O)O)cc3cc(S(=O)(=O)O)cc(N)c23)cc1`, the Potency in [1] was greater than 11.4 µM; in assay [3], 2 µM (active); in [6], greater than 46 µM; in assay [7] it was greater than 9.22 µM. The values for the activity change, negative = inhibition in assay [2] and in assay [4] were 8.2% and 1.61%, respectively. The activity, negative = inhibition in assay [5] is 11.7%. Besides, the Potency result in assay [8] and in assay [9] was “inactive” each time. Besides, in [10], the activation is -7.4%.

`NS(=O)(=O)c1ccc(N=C2C(=O)Nc3ccccc32)cc1`: the Potency was greater than 11.4 µM in assay [1], greater than 46 µM in assay [6] and greater than 9.22 µM in assay [7]. For the same compound, the activity change, negative = inhibition in assay [2] is -4.71%; in assay [3], -12.7% [at 2.29 µM]; in assay [4] it was 4.31%. Besides, the activity, negative = inhibition in [5] is 4.23%. Further, the Potency result in assay [8] and in assay [9] was “inactive” each time. The activation in [10] was -6.17%.

Regarding `CC(C)CNc1nc(N)[nH]c(=O)c1NC=O`, the Potency was greater than 11.4 µM in assay [1], greater than 46 µM in [6] and greater than 9.22 µM in assay [7]. The activity change, negative = inhibition in assay [2] is 9%; in assay [4], -1.94%. Also, the Potency entry in assay [3], in [8], in assay [9] and in assay [11] was “inactive” throughout. Further, the activity, negative = inhibition in assay [5] was 7.03%.

As for `C[C@@](N)(/C=C\c1ccccc1)C(=O)O`, the Potency in assay [1] is greater than 11.4 µM; in [6], greater than 46 µM; in assay [7], greater than 9.22 µM. Also, the results for the activity change, negative = inhibition in [2] and in assay [4] were -1.95% and 12%, respectively. In addition, the Potency entry in assay [3], in assay [8] and in assay [9] was “inactive” each time. Also, the activity, negative = inhibition in [5] was -3.44%. In addition, the activation in assay [10] was -2.86%.

With `Cc1c(NC(=O)Nc2c(Cl)cccc2Cl)c(=O)n(-c2ccccc2)n1C`, the Potency in [1] was greater than 11.4 µM; in assay [6], greater than 46 µM; in assay [7], greater than 9.22 µM. Moreover, the activity change, negative = inhibition is 4.18% in assay [2] and -0.333% in assay [4]. Besides, the Potency result in [3], in assay [8] and in [9] was “inactive” in each case. In addition, the activity, negative = inhibition in assay [5] was -1.35%. The activation in [10] was -3.31%.

For `C/C(=N/S(=O)(=O)c1ccc(Cl)c(Cl)c1)OCC(C)(C)C`, the results for the Potency in assay [1], in assay [6] and in assay [7] were greater than 11.4 µM, greater than 46 µM and greater than 9.22 µM, respectively. The activity change, negative = inhibition in [2] is 2.66%; in assay [4], 20%. Further, the Potency result in [3], in assay [8] and in assay [9] was “inactive” in each case. Also, the activity, negative = inhibition in [5] is 1.9%. In assay [10], the activation is 8.96%.
